Assay results taken from PubChem BioAssay (NCATS).
Inconclusive results are not listed. Entries that show only a call come without a potency. Calls of active or inactive are those of the source. The call rests on the fitted dose curve; in most records, active means well fitted inhibition curve with a large enough effect; inconclusive means small, poorly fitted or top-dose-only effect; inactive means flat fitted curve, though single readings scatter.

What was measured:
Test in all cases: qHTS profiling for inhibitors of Plasmodium falciparum proliferation (AID 504749); further: nearly all actives have a fitted effect of over 60% in size
Conditions in all cases: P. falciparum in erythrocytes, SYBR Green DNA, 72 h; series mostly up to 28.7 µM
CP315 = system: CP315
How it was run: (§1)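 Fluorescence of SYBR Green-bound parasite DNA, read at 485/535 nm, served as the growth measure. Infected erythrocytes were cultured with compound 72 h; artemisinin (0.29 uM) and DMSO wells defined the normalization range.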

CP325 = system: CP325
How it was run: as §1

CP329 = system: CP329
How it was run: as §1

CP335 = system: CP335
How it was run: as §1

DFO2036 = system: DFO2036
How it was run: as §1

DIV14 = system: DIV14
How it was run: as §1

DIV17 = system: DIV17
How it was run: as §1

DIV30 = system: DIV30
How it was run: as §1

Dd2 = system: Dd2
How it was run: as §1

ECU = system: ECU
How it was run: as §1
Potency means the concentration at half of the fitted maximal effect.

Row | SMILES | Potency (CP315) | Potency (CP325) | Potency (CP329) | Potency (CP335) | Potency (DFO2036) | Potency (DIV14) | Potency (DIV17) | Potency (DIV30) | Potency (Dd2) | Potency (ECU)
1 | CCC(C(=O)NC(N)=O)c1ccccc1 (stereo not given) | inactive | inactive | inactive | inactive | inactive | inactive | inactive | inactive | inactive | inactive
2 | COC(=O)c1ccccc1O | inactive | inactive | inactive | inactive | inactive | inactive | inactive | inactive | inactive | inactive
3 | CCCCC[C@H](O)/C=C/[C@H]1[C@H](O)CC(=O)[C@@H]1C/C=C\CCCC(=O)O | inactive | inactive | inactive | inactive | inactive | inactive | inactive | inactive | inactive | inactive
4 | O[C@@H]([C@H](O)[C@H](O)CBr)[C@H](O)CBr | inactive | inactive | inactive | inactive | inactive | inactive | inactive | inactive | inactive | inactive
5 | CCCC(=O)O | inactive | inactive | inactive | inactive | inactive | inactive | inactive | inactive | inactive | inactive
6 | O=C1c2ccccc2C(=O)C1c1ccc(F)cc1 | inactive | inactive | inactive | inactive | inactive | inactive | inactive | inactive | inactive | inactive
7 | CCc1ccc(S(=O)(=O)O)cc1 | inactive | inactive | inactive | inactive | inactive | inactive | inactive | inactive | inactive | inactive
8 | CC(C)c1ncc([N+](=O)[O-])n1C | inactive | inactive | inactive | inactive | inactive | inactive | inactive | inactive | inactive | inactive
9 | CNC(=O)C[C@@H](N)C(=O)N[C@@H](C(=O)N[C@@H]1C(=O)N2[C@@H]1SC(C)(C)[C@@H]2C(=O)O)c1ccc(O)cc1 | inactive | inactive | inactive | inactive | inactive | inactive | inactive | inactive | inactive | inactive
10 | O=C(O)c1ccc(OCCn2ccnc2)cc1 | inactive | inactive | inactive | inactive | inactive | inactive | inactive | inactive | inactive | inactive
11 | c1ccc2c(c1)Sc1ccccc1N2CCN1CCCC1 | 12 µM (active) | 15.1 µM (active) | 15.1 µM (active) | 9.53 µM (active) | 10 µM (active) | 6.01 µM (active) | 6.75 µM (active) | 12 µM (active) | 5.62 µM (active) | 10 µM (active)
12 | CN[C@@H]1[C@H](O[C@H]2[C@H](O[C@H]3[C@H](O)[C@@H](O)[C@H](N=C(N)N)[C@@H](O)[C@@H]3N=C(N)N)O[C@@H](C)[C@]2(O)C=O)O[C@@H](CO)[C@H](O)[C@H]1O | inactive | inactive | inactive | inactive | inactive | inactive | inactive | inactive | inactive | inactive
13 | CCCCO | inactive | inactive | inactive | inactive | inactive | inactive | inactive | inactive | inactive | inactive
14 | CCN(CC)CCOc1ccccc1OC | inactive | inactive | inactive | inactive | inactive | inactive | inactive | inactive | inactive | inactive
15 | NCCN | inactive | inactive | inactive | inactive | inactive | inactive | inactive | inactive | inactive | inactive
16 | CC(C)=CCC/C(C)=C/CC/C(C)=C/CC/C=C(\C)CC/C=C(\C)CCC=C(C)C | inactive | inactive | inactive | inactive | inactive | inactive | inactive | inactive | inactive | inactive
17 | C[C@@](Cc1ccc(O)c(O)c1)(NN)C(=O)O | inactive | inactive | inactive | inactive | inactive | inactive | inactive | inactive | inactive | inactive
18 | CC1CCCCN1CCCOC(=O)c1ccccc1 (stereo not given) | inactive | inactive | inactive | inactive | inactive | inactive | inactive | inactive | inactive | inactive
19 | Cc1cccc(C)c1NC(=O)C1CCCCN1C (stereo not given) | inactive | inactive | inactive | inactive | inactive | inactive | inactive | inactive | inactive | inactive
20 | CC(=O)N=c1sc(S(N)(=O)=O)nn1C | inactive | inactive | inactive | inactive | inactive | inactive | inactive | inactive | inactive | inactive
21 | COc1cc2c(cc1OC)[C@@H](Cc1cc(OC)c(OC)c(OC)c1)[N+](C)(CCCOC(=O)CC/C=C/CCC(=O)OCCC[N+]1(C)CCc3cc(OC)c(OC)cc3[C@H]1Cc1cc(OC)c(OC)c(OC)c1)CC2 (stereo not given in full) | inactive | inactive | inactive | inactive | inactive | inactive | inactive | inactive | inactive | inactive
22 | CCN(CC)C(=S)S | inactive | inactive | inactive | inactive | inactive | inactive | inactive | inactive | inactive | inactive
23 | c1ccc(-n2cnnn2)cc1 | inactive | inactive | inactive | inactive | inactive | inactive | inactive | inactive | inactive | inactive

Row | SMILES | Potency (CP315) | Potency (CP325) | Potency (CP329) | Potency (CP335) | Potency (DFO2036) | Potency (DIV14) | Potency (DIV17) | Potency (DIV30) | Potency (Dd2) | Potency (ECU)
24 | COc1ccc(/C=N/NC(=O)c2ccncc2)c(C(=O)O)c1OC | inactive | inactive | inactive | inactive | inactive | inactive | inactive | inactive | inactive | inactive
25 | C[C@H](CCCC(C)(C)O)[C@H]1CC[C@H]2[C@@H]3CC=C4C[C@@H](O)CC[C@]4(C)[C@H]3CC[C@]12C | inactive | inactive | inactive | inactive | inactive | inactive | inactive | inactive | 15.8 µM (active) | inactive
26 | CC1=CC(=O)NS(=O)(=O)O1 | inactive | inactive | inactive | inactive | inactive | inactive | inactive | inactive | inactive | inactive
27 | [O]=[Bi][O][Bi]=[O] | inactive | inactive | inactive | inactive | inactive | inactive | inactive | inactive | inactive | inactive
28 | CC12CCC(C1)C(C)(C)C2=O (stereo not given) | inactive | inactive | inactive | inactive | inactive | inactive | inactive | inactive | inactive | inactive
29 | O=[n+]1ccn([O-])c2ccccc21 | inactive | inactive | inactive | inactive | inactive | inactive | inactive | inactive | inactive | inactive
30 | Cc1ccccn1 | inactive | inactive | inactive | inactive | inactive | inactive | inactive | inactive | inactive | inactive
31 | O=P(O)(O)OC[C@H](O)CO | inactive | inactive | inactive | inactive | inactive | inactive | inactive | inactive | inactive | inactive
32 | O=C(O)COc1ccc(CCNS(=O)(=O)c2ccccc2)s1 | inactive | inactive | inactive | inactive | inactive | inactive | inactive | inactive | inactive | inactive
33 | C=CC(C)(O)CC/C=C(\C)CCC=C(C)C (stereo not given) | inactive | inactive | inactive | inactive | inactive | inactive | inactive | inactive | inactive | inactive
34 | FC(F)(F)COCC(F)(F)F | inactive | inactive | inactive | inactive | inactive | inactive | inactive | inactive | inactive | inactive
35 | CC1(O)CCC(C(C)(C)O)CC1 (stereo not given) | inactive | inactive | inactive | inactive | inactive | inactive | inactive | inactive | inactive | inactive
36 | CCCCCCCCCCCC(=O)N(CCO)CCO | inactive | inactive | inactive | inactive | inactive | inactive | inactive | inactive | inactive | inactive
37 | CC/C(=C(/CC)c1ccc(OP(=O)(O)O)cc1)c1ccc(OP(=O)(O)O)cc1 | inactive | inactive | inactive | inactive | inactive | inactive | inactive | inactive | inactive | inactive
38 | [O-][N+](=Nc1ccccc1)c1ccccc1 | inactive | inactive | inactive | inactive | inactive | inactive | inactive | inactive | inactive | inactive
39 | CC/C=C\C/C=C\C/C=C\C/C=C\C/C=C\CCCC(=O)O | inactive | inactive | inactive | inactive | inactive | inactive | inactive | inactive | inactive | inactive
40 | O=C(O)CCCC/C=C(\c1ccccc1)c1cccnc1 | inactive | inactive | inactive | inactive | inactive | inactive | inactive | inactive | inactive | inactive
41 | CC(=O)Nc1ccc(OC(=O)c2ccccc2O)cc1 | inactive | inactive | inactive | inactive | inactive | inactive | inactive | inactive | inactive | inactive
42 | CO/N=C(\C(=O)N[C@@H]1C(=O)N2C(C(=O)[O-])=C(C[n+]3cccc4c3CCC4)CS[C@H]12)c1csc(N)n1 | inactive | inactive | inactive | inactive | inactive | inactive | inactive | inactive | inactive | inactive
43 | O=S(=O)(O)CCCS(=O)(=O)O | inactive | inactive | inactive | inactive | inactive | inactive | inactive | inactive | inactive | inactive
44 | OC[C@H]1O[C@@](CO)(O[C@H]2O[C@H](CO)[C@@H](O)[C@H](O)[C@H]2O)[C@@H](O)[C@@H]1O | inactive | inactive | inactive | inactive | inactive | inactive | inactive | inactive | inactive | inactive
45 | c1ccc2ccccc2c1 | inactive | inactive | inactive | inactive | inactive | inactive | inactive | inactive | inactive | inactive
46 | O=S(=O)(O)CC(S)CS (stereo not given) | inactive | inactive | inactive | inactive | inactive | inactive | inactive | inactive | inactive | inactive
